Consider ten molecules from the supplement of paper PMC4022240.

± gives the standard deviation.

What all share (assay): peptide microarray binding signal (635 nm), min-max normalized on array (fraction of array maximum); higher = stronger binding
Common to all, as to details: peptide region: H3 11-23

Assay [1] deals with T1, HaloTag-ATRX ADD domain (163-292).
T1 chain: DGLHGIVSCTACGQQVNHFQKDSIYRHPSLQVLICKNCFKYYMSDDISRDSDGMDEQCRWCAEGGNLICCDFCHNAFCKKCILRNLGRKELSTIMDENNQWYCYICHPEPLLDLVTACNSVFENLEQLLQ
The gist of the method:
(§1)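 Triplicate spots of histone 13-mer peptide–cellulose conjugates with a Cy3 tracer were printed on nitrocellulose and probed for 1 h at 4°C with biotin-labelled HaloTag reader fusions (10 nM to 1 μM) plus streptavidin-Alexa Fluor 647 or rabbit histone antibodies (1:10,000 to 1:2,000) plus anti-rabbit Alexa 647. An Axon GenePix 4000B read the 635 nm channel. Binding signal is the spot-triplicate mean intensity after min-max scaling within each library.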

The target of assay [2] is HaloTag-ING2 PHD (mouse Ing2 200-280). The gist of the method:
as §1

The target in assay [3] is anti-H3K4me3 antibody ab8580. The gist of the method:
as §1

Assay [4] addresses anti-H3K9me3 antibody ab8898. In short, it runs like this: as §1
The mark [5] stands for this setting: peptide modifications: H3R17cit H3K18ac, binder concentration: 1:2,000 dilution.
[6] abbreviates: peptide modifications: H3R17cit H3K18ac, binder concentration: 1:10,000 dilution.
Where [7] appears, read: peptide modifications: H3R17me2a H3K18ac, binder concentration: 1:2,000 dilution.
The mark [8] stands for this setting: peptide modifications: H3R17me2a H3K18ac, binder concentration: 1:10,000 dilution.
Setting [9] is: peptide modifications: H3R17me1 H3K18me2, binder concentration: 1:2,000 dilution.
The mark [10] stands for this setting: peptide modifications: H3R17me1 H3K18me2, binder concentration: 1:10,000 dilution.
The mark [11] stands for this setting: peptide modifications: H3K18me1, binder concentration: 1:2,000 dilution.
Where [12] appears, read: peptide modifications: H3K18me1, binder concentration: 1:10,000 dilution.
Setting [13] is: peptide modifications: H3R17me1 H3K18ac, binder concentration: 1:2,000 dilution.
The mark [14] stands for this setting: peptide modifications: H3R17me1 H3K18ac, binder concentration: 1:10,000 dilution.
[15] abbreviates: peptide modifications: H3R17me1 H3K18me3, binder concentration: 1:2,000 dilution.
[16] abbreviates: peptide modifications: H3R17me1 H3K18me3, binder concentration: 1:10,000 dilution.
Where [17] appears, read: peptide modifications: H3R17cit H3K18me2, binder concentration: 1:2,000 dilution.
Where [18] appears, read: peptide modifications: H3R17cit H3K18me2, binder concentration: 1:10,000 dilution.
[19] abbreviates: peptide modifications: H3K18me2, binder concentration: 1:2,000 dilution.
Setting [20] is: peptide modifications: H3K18me2, binder concentration: 1:10,000 dilution.
[21] abbreviates: peptide modifications: H3K14me3 H3R17me2s, binder concentration: 1:2,000 dilution.
[22] abbreviates: peptide modifications: H3K14me3 H3R17me2s, binder concentration: 1:10,000 dilution.
Where [23] appears, read: peptide modifications: H3R17cit H3K18me1, binder concentration: 1:2,000 dilution.
[24] abbreviates: peptide modifications: H3R17cit H3K18me1, binder concentration: 1:10,000 dilution.

Consider TGGKAPRKQLATK [H3 11-23 T G G K A P Rcit Kac Q L A T K], for which the “peptide microarray binding signal” value stood at 0.00473 ± 9.3e-05 in assay [1] (peptide modifications: H3R17cit H3K18ac, binder concentration: 50 nM); 0.0124 ± 0.00036 in assay [1] (peptide modifications: H3R17cit H3K18ac, binder concentration: 500 nM); 0.00364 in assay [2] (peptide modifications: H3R17cit H3K18ac, binder concentration: 10 nM); 0.0114 ± 0.0017 in assay [2] (peptide modifications: H3R17cit H3K18ac, binder concentration: 100 nM); 0.003 ± 0.00042 in assay [3] (setting [5]); 0.0028 ± 0.00011 in assay [3] (setting [6]). The “peptide microarray binding signal” value is 0.000634 ± 2.6e-05 in assay [4] (setting [5]) and 0.000865 ± 2.4e-05 in assay [4] (setting [6]).
In the case of TGGKAPRKQLATK [H3 11-23 T G G K A P Rme2a Kac Q L A T K], the “peptide microarray binding signal” value in assay [1] (peptide modifications: H3R17me2a H3K18ac, binder concentration: 50 nM) was 0.00671 ± 0.00026; in assay [1] (peptide modifications: H3R17me2a H3K18ac, binder concentration: 500 nM) it was 0.0144 ± 0.001; in assay [2] (peptide modifications: H3R17me2a H3K18ac, binder concentration: 10 nM), 0.00967 ± 0.00055; in assay [2] (peptide modifications: H3R17me2a H3K18ac, binder concentration: 100 nM), 0.0188 ± 0.0034; in assay [3] (setting [7]), 0.00549 ± 0.00049; in assay [3] (setting [8]), 0.0302 ± 0.033. Moreover, the “peptide microarray binding signal” value in assay [4] (setting [7]) is 0.00273 ± 0.00027; in assay [4] (setting [8]), 0.00427 ± 0.0013.
With TGGKAPRKQLATK [H3 11-23 T G G K A P Rme Kme2 Q L A T K], the “peptide microarray binding signal” value in assay [1] (peptide modifications: H3R17me1 H3K18me2, binder concentration: 50 nM) is 0.00837 ± 0.00068; in assay [1] (peptide modifications: H3R17me1 H3K18me2, binder concentration: 500 nM), 0.0122 ± 0.0013; in assay [2] (peptide modifications: H3R17me1 H3K18me2, binder concentration: 10 nM) it was 0.0167 ± 0.002; in assay [2] (peptide modifications: H3R17me1 H3K18me2, binder concentration: 100 nM), 0.0345 ± 0.0088; in assay [3] (setting [9]) it was 0.0126 ± 0.0083; in assay [3] (setting [10]), 0.0135 ± 0.01. In addition, the “peptide microarray binding signal” value was 0.00181 ± 0.00018 in assay [4] (setting [9]) and 0.001557 ± 1.5e-05 in assay [4] (setting [10]).
Consider TGGKAPRKQLATK [H3 11-23 T G G K A P R Kme Q L A T K], for which the “peptide microarray binding signal” value amounted to 0.00433 ± 0.00015 in assay [1] (peptide modifications: H3K18me1, binder concentration: 50 nM); 0.0187 ± 0.00044 in assay [1] (peptide modifications: H3K18me1, binder concentration: 500 nM); 0.00979 ± 0.0017 in assay [2] (peptide modifications: H3K18me1, binder concentration: 10 nM); 0.0252 ± 0.0035 in assay [2] (peptide modifications: H3K18me1, binder concentration: 100 nM); 0.00217 ± 0.00021 in assay [3] (setting [11]); 0.00108 ± 1.9e-05 in assay [3] (setting [12]). The “peptide microarray binding signal” value in assay [4] (setting [11]) was 0.00293 ± 8.2e-05; in assay [4] (setting [12]), 0.00173 ± 6e-05.
With TGGKAPRKQLATK [H3 11-23 T G G K A P Rme Kac Q L A T K], the “peptide microarray binding signal” value is 0.00715 ± 0.00026 in assay [1] (peptide modifications: H3R17me1 H3K18ac, binder concentration: 50 nM); 0.0141 ± 0.00063 in assay [1] (peptide modifications: H3R17me1 H3K18ac, binder concentration: 500 nM); 0.00931 ± 0.0014 in assay [2] (peptide modifications: H3R17me1 H3K18ac, binder concentration: 10 nM); 0.0197 ± 0.0049 in assay [2] (peptide modifications: H3R17me1 H3K18ac, binder concentration: 100 nM); 0.00513 ± 0.00068 in assay [3] (setting [13]); 0.0149 ± 0.004 in assay [3] (setting [14]). Further, the figures for the “peptide microarray binding signal” value in assay [4] (setting [13]) and in assay [4] (setting [14]) were 0.001208 ± 9.1e-06 and 0.00121 ± 3.2e-05, respectively.
Regarding TGGKAPRKQLATK [H3 11-23 T G G K A P Rme Kme3 Q L A T K], the “peptide microarray binding signal” value in assay [1] (peptide modifications: H3R17me1 H3K18me3, binder concentration: 50 nM) turned out to be 0.0105 ± 0.00069; in assay [1] (peptide modifications: H3R17me1 H3K18me3, binder concentration: 500 nM), 0.0187 ± 0.002; in assay [2] (peptide modifications: H3R17me1 H3K18me3, binder concentration: 10 nM), 0.00901 ± 0.00033; in assay [2] (peptide modifications: H3R17me1 H3K18me3, binder concentration: 100 nM), 0.014 ± 0.0016; in assay [3] (setting [15]) it was 0.468 ± 0.19; in assay [3] (setting [16]), 0.29 ± 0.07. Moreover, the “peptide microarray binding signal” value in assay [4] (setting [15]) was 0.0548 ± 0.023; in assay [4] (setting [16]), 0.0168 ± 0.0037.
Take TGGKAPRKQLATK [H3 11-23 T G G K A P Rcit Kme2 Q L A T K]: the “peptide microarray binding signal” value in assay [1] (peptide modifications: H3R17cit H3K18me2, binder concentration: 50 nM) worked out at 0.00542 ± 6.7e-05; in assay [1] (peptide modifications: H3R17cit H3K18me2, binder concentration: 500 nM), 0.0117 ± 0.00022; in assay [2] (peptide modifications: H3R17cit H3K18me2, binder concentration: 10 nM), 0.00806 ± 0.00083; in assay [2] (peptide modifications: H3R17cit H3K18me2, binder concentration: 100 nM) it was 0.0217 ± 0.0032; in assay [3] (setting [17]) it was 0.0091 ± 0.0018; in assay [3] (setting [18]) it was 0.00548 ± 0.00043. The “peptide microarray binding signal” value turned out to be 0.000921 ± 7.2e-05 in assay [4] (setting [17]) and 0.000865 ± 2.4e-05 in assay [4] (setting [18]).
As to TGGKAPRKQLATK [H3 11-23 T G G K A P R Kme2 Q L A T K], the “peptide microarray binding signal” value in assay [1] (peptide modifications: H3K18me2, binder concentration: 50 nM) is 0.00558 ± 0.00014; in assay [1] (peptide modifications: H3K18me2, binder concentration: 500 nM), 0.0142 ± 0.0013; in assay [2] (peptide modifications: H3K18me2, binder concentration: 10 nM) it was 0.004595 ± 2.3e-05; in assay [2] (peptide modifications: H3K18me2, binder concentration: 100 nM), 0.0225 ± 0.0074; in assay [3] (setting [19]), 0.00421 ± 0.00019; in assay [3] (setting [20]), 0.001541 ± 1.5e-05. Further, the figures for the “peptide microarray binding signal” value in assay [4] (setting [19]) and in assay [4] (setting [20]) were 0.00397 ± 0.00076 and 0.00231 ± 4.2e-05, respectively.
On to TGGKAPRKQLATK [H3 11-23 T G G Kme3 A P Rme2s K Q L A T K], for which the “peptide microarray binding signal” value in assay [1] (peptide modifications: H3K14me3 H3R17me2s, binder concentration: 50 nM) amounted to 0.0074 ± 0.0004; in assay [1] (peptide modifications: H3K14me3 H3R17me2s, binder concentration: 500 nM), 0.0114 ± 0.00062; in assay [2] (peptide modifications: H3K14me3 H3R17me2s, binder concentration: 10 nM), 0.0227 ± 0.00044; in assay [2] (peptide modifications: H3K14me3 H3R17me2s, binder concentration: 100 nM), 0.0342 ± 0.0024; in assay [3] (setting [21]), 0.0208 ± 0.0037; in assay [3] (setting [22]) it was 0.0151 ± 0.00082. For the same molecule, the “peptide microarray binding signal” value in assay [4] (setting [21]) stood at 0.021 ± 0.0014; in assay [4] (setting [22]) it was 0.0116 ± 0.00028.
Consider TGGKAPRKQLATK [H3 11-23 T G G K A P Rcit Kme Q L A T K], for which the “peptide microarray binding signal” value was found to be 0.00524 ± 6.5e-05 in assay [1] (peptide modifications: H3R17cit H3K18me1, binder concentration: 50 nM); 0.009239 ± 4.5e-05 in assay [1] (peptide modifications: H3R17cit H3K18me1, binder concentration: 500 nM); 0.00382 ± 0.00016 in assay [2] (peptide modifications: H3R17cit H3K18me1, binder concentration: 10 nM); 0.014 ± 0.0031 in assay [2] (peptide modifications: H3R17cit H3K18me1, binder concentration: 100 nM); 0.00383 ± 0.00052 in assay [3] (setting [23]); 0.0028 ± 0.00018 in assay [3] (setting [24]). For the same molecule, the “peptide microarray binding signal” value in assay [4] (setting [23]) was determined as 0.000846 ± 5.8e-05; in assay [4] (setting [24]), 0.000807.
